The nature of experiment [1]: qHTS RealTime-Glo MT Cell Viability Assay in HEK293 cells - 0 hour (AID 1224880). Note: top concentration of the series differs between compounds; nearly all actives have a fitted effect of over 45% in size. The essentials: (§1)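 Luminescence readout at each listed time point; HEK293, 600 cells/well, RealTime-Glo MT reagent added with cells; compounds pinned (23 nL in DMSO) after 5 h at 37 C; continuous culture at 37 C.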
Experiment [2] can be described thus: A CellTox Green Cytotoxicity Assay to monitor cytotoxicity in HEK293 cells - 32 hour (AID 1224881). Note: nearly all actives have a fitted effect of over 40% in size. Note: potency is the fitted concentration of half-maximal effect. The essentials:
(§2)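 Read-out: fluorescence of a cell-impermeant cyanine dye staining DNA of dead cells, proportional to cytotoxicity. HEK293, 600 cells/well with reagent, compound (23 nL DMSO) added after 5 h; reads at 0, 8, 16, 24, 32, 40 h.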

Experiment [3] is described as follows: A CellTox Green Cytotoxicity Assay to monitor cytotoxicity in HepG2 cells - 0 hour (AID 1224882). Note: nearly all actives have a fitted effect of over 35% in size. In outline:
(§3)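 HepG2, 600 cells/well premixed w/ CellTox Green; 5 h settle, 37 C/5% CO2; pintool cpd add (DMSO); 37 C, 40 h; fluorescence read at 0, 8, 16, 24, 32, 40 h.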

A short description of experiment [4]: A CellTox Green Cytotoxicity Assay to monitor cytotoxicity in HepG2 cells - 32 hour (AID 1224883). Note: nearly all actives have a fitted effect of over 50% in size. Note: potency is the fitted concentration of half-maximal effect. The essentials: as §3
Experiment [5] is described as follows: A CellTox Green Cytotoxicity Assay to monitor cytotoxicity in HEK293 cells - 8 hour (AID 1224884). Note: nearly all actives have a fitted effect of over 35% in size. The essentials: as §2
Experiment [6] can be described thus: qHTS RealTime-Glo MT Cell Viability Assay in HepG2 cells - 16 hour (AID 1224885). Note: nearly all actives have a fitted effect of over 50% in size. In outline:
(§4)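 Cells + NanoLuc/prosubstrate dispensed (600 cells/well) → 5 h at 37 C/5% CO2 → compounds in DMSO transferred → 40 h incubation at 37 C, luminescence read at 0, 8, 16, 24, 32, 40 h.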
Background: Quantitative high-throughput screening tests each substance at several concentrations.

Experiment [7] can be described thus: qHTS RealTime-Glo MT Cell Viability Assay in HEK293 cells - 24 hour (AID 1224886). For activity change, negative = cytotoxicity: top concentration of the series differs between compounds. Note: nearly all actives have a fitted effect of over 50% in size. Note: potency is the fitted concentration of half-maximal effect. The essentials: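 Tox21 10K qHTS, HEK293, 600 cells/well, RealTime-Glo reagent co-dispensed with cells; 5 h preincubation, compound by pintool, 37 C, luminescence at 0–40 h.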
The nature of experiment [8]: qHTS RealTime-Glo MT Cell Viability Assay in HEK293 cells - 8 hour (AID 1224887). For activity change, negative = cytotoxicity: top concentration of the series differs between compounds. Note: nearly all actives have a fitted effect of over 50% in size. Note: potency is the fitted concentration of half-maximal effect. The essentials: as §1
Experiment [9] is described as follows: A CellTox Green Cytotoxicity Assay to monitor cytotoxicity in HEK293 cells - 16 hour (AID 1224888). Note: nearly all actives have a fitted effect of over 35% in size. Note: potency is the fitted concentration of half-maximal effect. The essentials: as §2
Experiment [10] is described as follows: qHTS RealTime-Glo MT Cell Viability Assay in HepG2 cells - 0 hour (AID 1224889). Note: nearly all actives have a fitted effect of over 50% in size. The essentials:
as §4

This is an account of results in PubChem BioAssay (Tox21).

Molecules are shown by their SMILES. Unmarked numbers belong to inactive results. Records with an inconclusive call do not appear. The source made the active and inactive calls. Calls come from the whole dose curve; as a rule, active = well fitted curve in the direction sought with a large enough effect in the repeat runs; inconclusive = weak or mixed curves; inactive = no such curve, though single readings can be large; an effect the other way counts as inactive or inconclusive.
% is set by controls: 0 for no effect and ±100 for the full control effect.

In the case of `CC(C)CCCCCCc1ccc(OCCOCCO)cc1`, the result in [1] and in experiment [6] was inactive. The Potency result in experiment [2], in experiment [3], in experiment [4], in [5], in [7] and in experiment [8] was “inactive” throughout. In addition, the Potency entry in experiment [9] and in [10] was “inactive” each time.
For `C1CSCCS1`, the result in [1] and in experiment [6] was inactive. Besides, the Potency entry in [2], in [3], in experiment [4], in experiment [5], in [7] and in experiment [8] was “inactive” throughout. Also, the Potency entry in [9] and in experiment [10] was “inactive” throughout.
With `CC(C)C(=O)OCC(C)(C)C(O)C(C)C` (centres undefined), the molecule was called inactive in experiment [1] and in experiment [6]. For the same molecule, the Potency entry in [2], in experiment [3], in [4], in experiment [5], in experiment [7] and in [9] was “inactive” each time. Also, the Potency result in [10] was “inactive”.
Take `CC(=O)OC(C)OC(C)=O`: the call in [1] and in experiment [6] was inactive. In addition, the Potency entry in [2], in [3], in experiment [4], in experiment [5], in experiment [7] and in experiment [9] was “inactive” each time. The Potency entry in [10] is “inactive”.
`CCN1CC(CCN2CCOCC2)C(c2ccccc2)(c2ccccc2)C1=O` (centres undefined): the molecule was classed as inactive in [1] and in [6]. Also, the Potency result in experiment [2], in experiment [3], in experiment [4], in experiment [5], in [7] and in [8] was “inactive” in each case. Also, the Potency entry in experiment [9] and in experiment [10] was “inactive” each time.
Consider `OCCN1CCN(CCO)CC1`, for which the molecule was classed as inactive in [1] and in experiment [6]. Besides, the Potency result in experiment [2], in [3], in experiment [4], in [5], in experiment [7] and in [8] was “inactive” throughout. Moreover, the Potency entry in experiment [9] and in experiment [10] was “inactive” in each case.
`CC(C)(C)C1CCCCC1=O` (centres undefined): the outcome in experiment [1] and in experiment [6] was inactive. The Potency entry in experiment [2], in experiment [3], in [4], in experiment [5], in experiment [7] and in [9] was “inactive” in each case. For the same molecule, in [10], the Potency result was “inactive”.
`CCCCNCCCC`: the molecule was called inactive in experiment [1] and in experiment [6]. Also, the Potency result in [2], in experiment [3], in experiment [4], in experiment [5], in experiment [7] and in experiment [8] was “inactive” throughout. The Potency result in experiment [9] and in experiment [10] was “inactive” throughout.
`CC(=O)Nc1ccc(C)c(Cl)c1`: the result in experiment [1] and in experiment [6] was inactive. Also, the Potency entry in experiment [2], in [3], in [4], in experiment [7], in [8] and in [9] was “inactive” in each case. Besides, in [10], the Potency result was “inactive”.
Regarding `Cc1nc(-c2ccccn2)ncc1C(=O)Nn1cc(C)c2cc(F)ccc21`, the molecule was classed as inactive in experiment [1] and in experiment [6]. Also, the Potency entry in experiment [2], in [3], in [4], in [9] and in experiment [10] was “inactive” throughout. Moreover, the Potency in [7] is 1.55 µM (active); in [8], 1.95 µM (active).
For `CCOc1ccccc1N`, the outcome in experiment [1] and in experiment [6] was inactive. The Potency entry in experiment [2], in experiment [3], in experiment [4], in experiment [5], in [8] and in experiment [9] was “inactive” in each case. The Potency result in experiment [10] is “inactive”.
On to `Oc1ccccc1C=NCc1ccccc1`, for which the outcome in experiment [1] and in experiment [6] was inactive. For the same molecule, the Potency result in experiment [2], in experiment [3], in experiment [4], in [7], in experiment [9] and in experiment [10] was “inactive” each time.
For `CC(=O)N(CC(O)CN(C(C)=O)c1c(I)c(C(=O)NCC(O)CO)c(I)c(C(=O)NCC(O)CO)c1I)c1c(I)c(C(=O)NCC(O)CO)c(I)c(C(=O)NCC(O)CO)c1I` (centres undefined), the molecule was classed as inactive in [1] and in [6]. Besides, the Potency entry in [2], in experiment [3], in [4], in [7], in experiment [8] and in [9] was “inactive” each time. Also, in experiment [10], the Potency entry is “inactive”.
For `CCCCCCCOC(=O)CCC`, the molecule was classed as inactive in experiment [1] and in experiment [6]. In addition, the Potency entry in [2], in experiment [3], in experiment [4], in experiment [7], in experiment [8] and in experiment [9] was “inactive” throughout. Also, the Potency entry in experiment [10] was “inactive”.
With `CC(=O)N[C@@H](CC(C)C)C(=O)O`, the call in experiment [1] and in experiment [6] was inactive. For the same molecule, the Potency result in [2], in experiment [3], in experiment [4], in experiment [7], in experiment [8] and in experiment [9] was “inactive” each time. In addition, the Potency result in [10] was “inactive”.
Regarding `CO[Si](C)(C)OC`, the call in experiment [1] and in experiment [6] was inactive. For the same molecule, the Potency result in experiment [2], in experiment [3], in experiment [4], in experiment [7], in experiment [8] and in [9] was “inactive” throughout. In addition, in experiment [10], the Potency entry is “inactive”.
`CC(=O)O[C@H]1CC[C@@]2(C)C(=CC[C@@H]3[C@@H]2CC[C@]2(C)C(C(C)=O)=CC[C@@H]32)C1`: the result in experiment [1] and in [6] was inactive. The Potency result in experiment [2], in experiment [3], in experiment [5], in experiment [7], in experiment [8] and in [9] was “inactive” throughout. For the same molecule, the Potency result in [10] was “inactive”.
Take `Cc1nc(N)nc(N)c1-c1ccc(Cl)c(Cl)c1`: the call in experiment [1] and in experiment [6] was inactive. The Potency entry in [2], in [3], in experiment [4], in experiment [5], in experiment [9] and in [10] was “inactive” in each case.
`CCCCCCCCCCCCOCCOS(=O)(=O)O`: the outcome in experiment [1] and in experiment [6] was inactive. The Potency in experiment [2] was 24.5 µM (active); in experiment [4] it was 54.9 µM (active); in [9], 21.9 µM (active). The Potency result in experiment [3], in experiment [7], in [8] and in [10] was “inactive” throughout.
In the case of `CCN(CCCc1ccccc1)CCCc1ccccc1`, the outcome in experiment [1] and in [6] was inactive. Moreover, the Potency entry in experiment [2], in experiment [3], in [4], in [5], in [8] and in experiment [9] was “inactive” each time. Further, the Potency result in [10] is “inactive”.
Turning to `CN(CCCN1c2ccccc2CCc2ccccc21)CC(=O)c1ccc(Cl)cc1`, the call in experiment [1] and in experiment [6] was inactive. Further, the Potency result in experiment [2], in [3], in experiment [5], in [7], in experiment [8] and in experiment [9] was “inactive” each time. For the same molecule, the Potency entry in [10] is “inactive”.
As to `CCN[C@H]1CN(CCCOC)S(=O)(=O)c2sc(S(N)(=O)=O)cc21`, the call in experiment [1] and in experiment [6] was inactive. The Potency result in [2], in experiment [3], in [4], in experiment [7], in [8] and in experiment [9] was “inactive” in each case. For the same molecule, the Potency result in experiment [10] was “inactive”.
Turning to `C[C@@H]1CN(c2c(F)c(F)c3c(=O)c(C(=O)O)cn(C4CC4)c3c2F)C[C@H](C)N1`, the activity change, negative = cytotoxicity in [1] is 0.0765% [at 15.8 µM]; in experiment [7] it was 9.9% [at 15.8 µM]; in experiment [8], 0.326% [at 15.8 µM]; in [10] it was -0.832% [at 15.8 µM]. Also, the cytotoxicity increase in experiment [2] was -0.134% [at 15.8 µM]; in [5], -0.256% [at 15.8 µM]. For the same molecule, the cytotoxicity in [3] is -1.92% [at 15.8 µM]. Also, the activity change, negative = cytotoxic in experiment [6] is -2.02% [at 15.8 µM]. In addition, the activity change in experiment [9] is 1.09% [at 15.8 µM, stronger effect = higher value].
For the molecule `CCCCC(CC)COC(=O)COc1cc(Cl)c(Cl)cc1Cl` (centres undefined), the outcome in experiment [1] and in experiment [6] was inactive. In addition, the Potency entry in experiment [2], in experiment [3], in experiment [5], in experiment [7], in experiment [8] and in experiment [9] was “inactive” each time. Moreover, the Potency entry in experiment [10] was “inactive”.
